According to PubChem BioAssay (NCI):
The panel holds about 83,000 compounds, 20% with a hit somewhere; the sample as a whole holds those more often.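 Interpretation: 100, growth as untreated; towards 0, rising growth inhibition; 0, no net growth; 0 to -100, cell death. Compounds scoring below 10 were considered active.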 Unmarked numbers belong to inactive results. Active and inactive are the calls of the source.

Columns and labels:
Experiment in all cases: NCI-60 one-dose screen, 48 h (100 = growth as untreated, 0 = no growth, -100 = all killed)
Details in all cases: 10 µM unless noted
NCI-H23 lung = tested on: NCI-H23 lung
NCI-H226 lung = tested on: NCI-H226 lung
NCI-H322M lung = tested on: NCI-H322M lung
HOP-62 NSCLC = tested on: HOP-62 NSCLC
NCI-H460 lung = tested on: NCI-H460 lung
NCI-H522 lung = tested on: NCI-H522 lung
A549/ATCC NSCLC = tested on: A549/ATCC NSCLC
786-0 renal = tested on: 786-0 renal
COLO 205 colon = tested on: COLO 205 colon

| SMILES | growth (NCI-H23 lung) | growth (NCI-H226 lung) | growth (NCI-H322M lung) | growth (HOP-62 NSCLC) | growth (NCI-H460 lung) | growth (NCI-H522 lung) | growth (A549/ATCC NSCLC) | growth (786-0 renal) | growth (COLO 205 colon) |
| --- | --- | --- | --- | --- | --- | --- | --- | --- | --- |
| COc1ccc(-c2nc(N3CCCC3=O)sc2Br)cc1OC | 95.7% | 93.8% | 96.6% | 103% | 108% | 89.1% | 96.8% | 97.5% | 112% |
| O=C(/C=C\c1cccc([N+](=O)[O-])c1)/C=C/c1cccc([N+](=O)[O-])c1 | 92.3% | 105% | 98.2% | 97.2% | 93.5% | 88.2% | 97.1% | 86.3% | 103% |
| O=c1[nH]c(-c2ccccc2)nc(CN2CCCCC2)c1O | 103% | 108% | 136% | 112% | 109% | 116% | 111% | 102% | 113% |
| N#Cc1c(-c2ccccc2)nc(SCC(=O)N2CCN(c3ccccc3)CC2)[nH]c1=O | 96.4% | 108% | 95.8% | 87.7% | 110% | 85.2% | 96.6% | 97.9% | 103% |
| CC(C)(C)n1cc(-c2ccnc(NCCCNS(=O)(=O)c3ccc(F)cc3)c2)c(-c2cccc(O)c2)n1 | 57.9% | 51.2% | 60.5% | 74% | 18.3% | 39.1% | 40% | 22.6% | 13% |
| C=C1C(=O)O[C@H]2[C@H]1CC/C(Cn1cc(CNC(=O)c3cc4ccccc4[nH]3)nn1)=C\CC[C@@]1(C)O[C@@H]21 | 84.1% | 101% | 94.7% | 101% | 101% | -65% (active) | – | 66.1% | -34.4% (active) |
| O=C(NNC(=O)N1c2ccccc2C=Cc2ccccc21)c1ccccc1 | 101% | 113% | 107% | 114% | 106% | 94% | 103% | 103% | 112% |
| O=c1c2sc3ncccc3c2nnn1-c1ccccc1 | 99.1% | 100% | 114% | 105% | 106% | 111% | 102% | 100% | 114% |
| N=C(N)c1ccc(-c2ccc(-c3cncc4ccccc34)s2)cc1F | -67.9% (active) | -64% (active) | -67.6% (active) | -83.3% (active) | -72.4% (active) | -90.5% (active) | -76.8% (active) | -91.2% (active) | -85.6% (active) |
| CCOC(=O)NNC(=S)Nc1ccccc1 | 99.5% | 103% | 102% | 102% | 108% | 100% | 96.3% | 103% | 131% |
| CC(C)(C)N1CCC1C(N)=O (centres undefined) | 86% | 118% | 125% | 96.8% | 104% | 172% | 99% | 29.6% | 106% |
| N=C(N)c1ccc(-c2ccc(-c3ccc(-c4cccs4)s3)s2)cc1 | 98.8% | 93.4% | 43% | 93.8% | 21.7% | 100% | 14% | 89.9% | 102% |
| COc1ccc2c(c1)[nH]c(=O)c1c3cccc(F)c3cn21 | 46.8% | 45.3% | 52.4% | 53.1% | 7.94% (active) | -4.04% (active) | 12.1% | 44.3% | -20.8% (active) |
| Fc1ccc(-c2nc(-c3nc4ncccc4[nH]3)cc3c2[nH]c2ccccc23)cc1F | 67.2% | 88.5% | 64.7% | 78.6% | 91.1% | 58.3% | 59% | 95.2% | 96.9% |
| C=C1CCC[C@]2(C)CCC[C@H](C)[C@@H](OC(C)=O)[C@@H]3OC(=O)C(=C)[C@@H]3C[C@H]1O2 | 74.5% | 78.6% | 99% | 99.9% | 74.7% | -6.33% (active) | 83.3% | 91.3% | 103% |
